For 40 compounds, growth results are on record in PubChem BioAssay (NCI).

This is part of a sample that, as a whole, favours compounds with a hit. Of some 83,000 tested, about 20% had one in any assay.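 In brief: 96-well plates, 48 h treatment, single concentration, percent growth endpoint.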 Unmarked numbers belong to inactive results. Activity calls are given as the source filed them. How the source made its calls: active means growth percent below 10; inactive means the rest.

The subject of the assay is HL-60(TB) leukemia. As to the kind of experiment: NCI-60 one-dose screen, 48 h (100 = growth as untreated, 0 = no growth, -100 = all killed). Conditions: 10 µM unless noted.
In the case of `O=C(/C=C/c1sc(Cl)nc1Cl)c1ccc(F)cc1`, the growth was 61.2%.

Turning to `COC(=O)c1c2c(c(C)[n+]([O-])c1C)C(=O)C=CC2=O`, the growth was -7.95% (active).

With `COc1cc2c(cc1NC(=O)C(F)(F)F)-c1ccc(NC(=O)C(F)(F)F)cc1C2`, the growth was 99.3%.

Turning to `O=C(CCCCCCN1CC(=O)N2[C@@H](C3CCCCC3)c3[nH]c4ccccc4c3C[C@H]2C1=O)NO`, the growth was 5.7% (active).

On to `COCCn1cc(-c2nc(-c3cc4cccnc4n3C)cs2)c2ccccc21`, for which the growth was 42.2%.

On to `c1ccc(Cn2cnc3ccc(-c4nc(-c5ccc6c(c5)ncn6C5CCCCC5)cn5ccnc45)cc32)cc1`, for which the growth was -20.8% (active).

For `CC(=O)OC[C@]12CC[C@@H](C(=O)CBr)[C@@H]1[C@H]1CC[C@@H]3[C@@]4(C)CCCNC(C)(C)[C@@H]4CC[C@@]3(C)[C@]1(C)CC2`, the growth is -18% [100 µM] (active).

`COc1cc(C(=O)/C=C/c2c(C)n([O-])c3ccc(C)cc3[n+]2=O)cc(OC)c1OC`: the growth was -42.6% (active).

As to `Cc1cc(NCCCNc2ccnc3cc(Cl)ccc23)nc(N2CCN(C)CC2)n1`, the growth was 15.7%.

In the case of `CCOC(=O)Nc1ccc(-c2ccc3c(c2)NC(=O)/C3=C\c2ccc[nH]2)cc1`, the growth is 98.5%.

`COc1cc(CN(c2ccc(C)cc2)C2OC(=O)c3ccccc32)cc(OC)c1OC` (stereo not given): the growth was -30.4% (active).

As to `C=C(C)[C@@H]1CC[C@]2(C=NCCCNCCCCNCCCN)CC[C@]3(C)[C@H](CC[C@@H]4[C@@]5(C)CCCNC(C)(C)[C@@H]5CC[C@]43C)[C@@H]12`, the growth is 89.6%.

For `O=C(CCCSc1nc(-c2ccc(Cl)cc2)cc(-c2ccc(Cl)cc2)n1)NO`, the growth was -25.4% (active).

For `O=S1(=O)N(CCNc2nccc(-c3c(-c4cccc(O)c4)nc4sccn34)n2)CCN1Cc1ccccc1`, the growth is 91.8%.

For the compound `OCC12CCCC(CO)(COC1)C2O` (stereo not given), the growth is 118%.

For `COC(=O)[C@]12CC[C@@H](C)[C@H](C)[C@@H]1C1=CC[C@@H]3[C@@]4(C)C(C=O)=C[C@@](C)(COC(C)=O)C4=CC[C@@]3(C)[C@]1(C)CC2`, the growth is -53.1% (active).

Take `Cc1ccc(S(=O)(=O)NCCCNc2nccc(-c3c(-c4ccccc4)nc4sccn34)n2)cc1`: the growth was -13.1% (active).

`Nc1ccn(C2CC(O)C(CO)O2)c(=O)n1` (stereo not given): the growth was 86.1%.

For `CC(C)OCC1CO1` (stereo not given), the growth is 103%.

On to `CCN1C(=O)N(CC)C2C1NN=c1s/c(=C\c3ccc(Br)cc3)c(=O)n12` (stereo not given), for which the growth was -30.5% (active).

Regarding `COc1nc2c(cc1S(=O)(=O)c1ccccc1)CCc1c-2cnn1-c1ccc(Cl)cc1`, the growth was 90.5%.

For the compound `COc1cc2cc(NCc3cccc(Cl)c3)nc(C)c2cc1OC`, the growth is 14.5%.

On to `CCOC(=O)c1sc(NC(=O)COc2ccc(/C=C3\CCc4cc(OC)ccc4C3=O)cc2)nc1C`, for which the growth is -57.4% (active).

With `COc1ccc(-c2cc(/C=C/C(=O)c3ccc(N)cc3)[nH]n2)cc1OC`, the growth is 20.1%.

Take `O=C(Nc1cccc2ccccc12)c1cc2c(cc1Br)OCO2`: the growth was 75.9%.

In the case of `Cc1ccc(S(=O)(=O)N2CCCN(c3nc(-c4ccccc4)nc4nc(-c5ccccc5)oc34)CC2)cc1`, the growth is 110%.

With `CCN(CC)CCCN1C(=O)c2c(c(C)c3c(oc4ccc(OC)cc43)c2C)C1=O`, the growth is 97.6%.

For `O=C(N/N=C/c1ccc(O)cc1O)c1ccc(Nc2ccnc(C(F)(F)F)c2)cc1`, the growth is 44.1%.

As to `O=C(C(=O)N1CCCCC1)c1ccc(OC2OC(CO)C(O)C(O)C2O)cc1` (stereo not given), the growth was 77.8%.

In the case of `C=C1C(=O)O[C@H]2[C@H]1CC/C(CNC(=O)CCc1ccc(OC)cc1)=C\CC[C@@]1(C)O[C@@H]21`, the growth is 3.96% (active).

In the case of `COc1ccc(C(=O)COc2cccc(/C=C3\CSc4ccccc4C3=O)c2)cc1`, the growth was -55.5% (active).

`CCCCNNC(=O)c1ccc(Br)cc1`: the growth was 18.3%.

In the case of `COc1cccc(-n2cc(-c3nc(Cl)c4ccccc4n3)nn2)c1`, the growth was 97.3%.

In the case of `Cc1cccc2c(N)c3ccccc3nc12`, the growth was 9.2% (active).

On to `CCN1CCN(c2ccc(Nc3ncnc4c3nnn4CCc3cc(OC)cc(OC)c3)cc2)CC1`, for which the growth was 87.8%.

On to `Cc1cc[n+](CCCC[n+]2ccc(C)cc2)cc1`, for which the growth was 94.5%.

For `C=C1c2nc3ccccc3n2C=C(c2cccc(Cl)c2)N1Cc1ccc(OC)cc1`, the growth was -25% (active).

As to `C=C1C(=O)O[C@H]2[C@H]1CC/C(COC(=O)NCc1cccc(OC)c1)=C\CC[C@@]1(C)O[C@@H]21`, the growth was -38.6% (active).

`CCN(C)c1ccccc1`: the growth is 100%.

Regarding `Cc1ccccc1CNc1ncnc2[nH]ncc12`, the growth is 49.2%.
